According to PubChem BioAssay AID686978 (National Center for Advancing Translational Sciences (NCATS), 2013):
Out of some 420,000 compounds screened, about 64,000 (15%) were called active. About 27% were inconclusive and are not listed. Only a sample is shown. Unmarked numbers belong to inactive results. The call rests on the fitted dose curve; in most records, active means well fitted inhibition curve with a large enough effect; inconclusive means small, poorly fitted or top-dose-only effect; inactive means flat fitted curve, though single readings scatter.

assay: qHTS for Inhibitors of human tyrosyl-DNA phosphodiesterase 1 (TDP1): qHTS in cells in absence of CPT; conditions: DT40 Tdp1-/- hTDP1 cells, no CPT, ATP luminescence, 48 h; activity change, negative = growth inhibition: at 46.2 µM (top of the series); further: nearly all actives have a fitted effect of over 55% in size
Summary of the method: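 Growth of hTDP1-complemented DT40 Tdp1-knockout cells is measured by ATP luminescence after at least 48 hr compound exposure at 37 °C, with DMSO substituting for the 20 nM CPT used in the parallel screen.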
On the % scale 0 is the no-effect control and ±100 the full control effect; potency means the concentration at half of the fitted maximal effect.

| SMILES | activity change, negative = growth inhibition | Potency |
| --- | --- | --- |
| CCOc1c(Nc2cccc(Cl)c2)c(=O)c1=O | -14.5% | – |
| O=C(Nc1ccccc1Cl)c1ccccc1S(=O)(=O)c1ccccc1[N+](=O)[O-] | -2.25% | – |
| COc1ccc(C(C#N)Nc2ccc(C)cc2)cc1 (stereo not drawn) | -13.7% | – |
| COCCCN1C(=O)C(=O)/C(=C(/O)c2ccc3c(c2)CC(C)O3)C1c1cccnc1 (stereo not drawn) | -3.28% | – |
| C[N+]1(CCNC(=O)/C=N/O)CCCCC1 | -2.55% | – |
| CCc1nn(-c2cc(Oc3cccc4ccccc34)nc(-c3ccccc3)n2)c(N)c1C#N | – | 16.4 µM (active) |
| COCCNC(=O)Cn1cc(C(=O)c2cccs2)c2ccccc21 | 6.96% | – |
| CCOC(CNC(=O)C1CCN(S(=O)(=O)c2ccc3nc4c(c(C(=O)O)c3c2)CC(C)CC4)CC1)OCC (stereo not drawn) | 20.5% | – |
| CNC[C@H]1Oc2c(NC(=O)C3CCCCC3)cccc2C(=O)N([C@H](C)CO)C[C@@H]1C | 1.63% | – |
| COc1cccc(NC(=O)Cc2ccc(C)cc2)c1 | -1.58% | – |
| O=S(=O)(c1ccccc1)N1CCC(c2ccccc2)CC1 | -16.2% | – |
| O=C(Nc1nccs1)C1CCCN1S(=O)(=O)c1cccc2cccnc12 (stereo not drawn) | -9.03% | – |
| S=C(Nc1ccc(Br)cc1)NC1CCN(Cc2ccccc2)CC1 | – | 23.1 µM (active) |
| COc1ccc(Cl)cc1C=CC=NNC(=O)c1ccncc1 | -17.1% | – |
| Cc1cc(=O)n2nc(N3CCCC(C(=O)NCc4cccc(Cl)c4)C3)sc2n1 (stereo not drawn) | 20.8% | – |
| CN(Cc1ccco1)c1ncncc1-c1ccoc1 | -6.14% | – |
| O=C(CCc1ccccc1)NCCc1cccs1 | 14.1% | – |
| O=C(Nc1cccc(NC(=O)c2cccc(F)c2)c1)c1ccccc1 | -9.75% | – |
| Cn1c(C(=O)N2CCCC(C(=O)NCc3ccccc3)C2)cc2sccc21 (stereo not drawn) | -15.8% | – |
| O=S(=O)(c1ccccc1)c1nc(Cc2ccccc2)oc1N1CCOCC1 | -22.2% | – |
| CCOC(=O)N1CCN(S(=O)(=O)c2ccc(-n3cnnn3)cc2)CC1 | -12.2% | – |
| COc1ccc(OC)c2[nH]c(=O)c(CCNC(=O)C(C)(C)C)cc12 | -3.77% | – |
| COc1ccc(N2C(=O)CCC(C(=O)Nc3ccccn3)C2c2ccc(OC)c(OC)c2)cc1 (stereo not drawn) | -20.8% | – |
| CN(C)c1ccc(C(CNS(=O)(=O)c2cc(F)ccc2F)N2CCOCC2)cc1 (stereo not drawn) | 5.48% | – |
| CCN(c1ccccc1)S(=O)(=O)c1cccc(C(=O)NCc2ccccc2CN2CCOCC2)c1 | – | 18.4 µM (active) |
| CCc1nnc(NC(=O)C2CC(=O)N(c3ccc4c(c3)OCCO4)C2)s1 (stereo not drawn) | – | 18.4 µM (active) |
| COC(=O)c1ccc(C2NC(=O)NC(C)=C2C(=O)N(C)C)cc1 (stereo not drawn) | -2.25% | – |

| SMILES | activity change, negative = growth inhibition | Potency |
| --- | --- | --- |
| C/C(CCc1ccccc1)=N\NC(=O)c1ccc(CN2CCOCC2)cc1 | 0.0091% | – |
| CSc1nc2ccc(NC(=O)c3c(F)cccc3F)cc2s1 | -1.17% | – |
| O=C1CSC2=NCN(c3ccccc3)CN12 | -3.67% | – |
| CC(NC(=O)c1cc2c(=O)n3ccccc3nc2n(C(C)C)c1=N)c1ccccc1 (stereo not drawn) | – | 18.4 µM (active) |
| COC(=O)c1sc(C(F)(F)F)c(-c2ccccc2)c1S(=O)(=O)N(C)C | -2.69% | – |
| O=C(CSc1cn(CC(=O)N2CCOCC2)c2ccccc12)Nc1ccccc1 | -19.5% | – |
| CCCSC1=C(C#N)C(c2ccccc2C)C(C(=O)OC)C(=O)N1 (stereo not drawn) | -11.8% | – |
| CCN1CCN(c2ncnc3c2cnn3-c2ccc(C)c(C)c2)CC1 | – | 18.4 µM (active) |
| Cc1ccc(-c2ccc(CN3C(C)C(=O)N(Cc4cn(CCC5OCCCO5)nn4)CCS3(=O)=O)cc2)cc1 (stereo not drawn) | – | 23.1 µM (active) |
| CCc1ccc[n+](-c2nc([O-])sc2C=O)c1 | 1.39% | – |
| CC(=O)NC1CC2CCCC(C1)N2CC(=O)Nc1ccccc1 (stereo not drawn) | 2.41% | – |
| COc1ccc(Br)cc1CN(C)CC(=O)Nc1cc([N+](=O)[O-])ccc1OC | – | 16.4 µM (active) |
| Cc1nn(C(C)CC(=O)O)c(C)c1C (stereo not drawn) | 5.41% | – |
| O=C(CSc1nnc(-c2ccncc2)n1-c1ccc(Cl)cc1)Nc1ccc(C(=O)O)cc1 | -9.17% | – |
| CCCOC(=O)CC1C(=O)NCCN1Cc1ccc(F)cc1 (stereo not drawn) | -3.87% | – |
| Cn1cccc1/C=N/NC(=O)c1ccc(OC(F)(F)C(F)F)cc1 | -7.72% | – |
| Cc1ccnc(N)c1 | -12.1% | – |
| CCC(C)N1C(=O)S/C(=C/c2ccc(Sc3nc4ccccc4[nH]3)o2)C1=O (stereo not drawn) | – | 11.2 µM (active) |
| O=C(NCCc1ccccc1)C(=O)NCC(c1ccco1)S(=O)(=O)c1ccccc1 (stereo not drawn) | -56.5% | – |
| CCn1cc(-c2cc(C(=O)O)on2)c(C)n1 | 4.25% | – |
| Cc1nnc(SC(C)C(=O)c2c[nH]c3ccccc23)n1C1CC1 (stereo not drawn) | -23.9% | – |
| Cc1nn(CC(=O)N/N=C/c2ccc(F)cc2)c(C)c1[N+](=O)[O-] | 4.7% | – |
| COc1ccc(NC(=O)C2=C(C)NC(=O)NC2c2ccccc2[N+](=O)[O-])cc1 (stereo not drawn) | -13.5% | – |
| COc1cc2nc(N3CCCN(C)CC3)nc(NC(C)C)c2cc1OC | – | 12.6 µM (active) |
| O=C(c1cn(-c2ccccc2)nc1-c1cc2ccccc2oc1=O)N1CCOCC1 | -18.8% | – |
| O=C(c1ccc(Cl)cc1)c1cnc(Nc2ccccc2)s1 | -8.04% | – |
